# Measurements as given in the supplement of paper PMC4466140.
# B1: unnamed (peptide)
# chain: YRRKSIPFAPHQITA
# B2: unnamed (peptide)
# chain: QRKSLRRPTLSKPAV
# Molecular target: CaNbp2
# Assay: SPOT peptide array binding signal intensity (averaged, normalized) (arbitrary units (background-subtracted, floor 0; scale differs between SH3 domains)); higher = stronger binding of the SH3 domain to the peptide
# Procedure: (§1)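 GST-tagged SH3 domains from S. cerevisiae (Sc), A. gossypii (Ag), C. albicans (Ca) and S. pombe (Sp) were incubated at 10 ug/ml overnight at 4 C on cellulose SPOT membranes carrying 292 synthetic 15-mer peptides mined from the S. cerevisiae proteome (cysteines replaced by serines). Binding was detected with anti-GST antibody, HRP secondary and chemiluminescence, quantified with Genespotter, and reported as normalized spot intensities averaged over biological replicates.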
row,Binder,SPOT peptide array binding signal intensity
1,B1,161
2,B2,319

# Molecular target: CaRvs167
# Assay: as above
# Procedure: as §1
row,Binder,SPOT peptide array binding signal intensity
1,B1,15.7
2,B2,17.5

# Molecular target: CaRvs167-3
# Assay: as above
# Procedure: as §1
row,Binder,SPOT peptide array binding signal intensity
1,B1,18.5
2,B2,5.5

# Molecular target: CaSho1
# Assay: as above
# Procedure: as §1
row,Binder,SPOT peptide array binding signal intensity
1,B1,70
2,B2,76

# Molecular target: CaSla1-D1-D2
# Assay: as above
# Procedure: as §1
row,Binder,SPOT peptide array binding signal intensity
1,B1,118
2,B2,118

# Molecular target: CaSla1-D3
# Assay: as above
# Procedure: as §1
row,Binder,SPOT peptide array binding signal intensity
1,B1,2.5
2,B2,≤ 0

# Molecular target: ScAbp1
# Assay: as above
# Procedure: as §1
row,Binder,SPOT peptide array binding signal intensity
1,B1,53
2,B2,52.5

# Molecular target: ScBbc1
# Assay: as above
# Procedure: as §1
row,Binder,SPOT peptide array binding signal intensity
1,B1,9.25
2,B2,45.8

# Molecular target: ScBem1-D1
# Assay: as above
# Procedure: as §1
row,Binder,SPOT peptide array binding signal intensity
1,B1,29.5
2,B2,53

# Molecular target: ScBzz1-D1
# Assay: as above
# Procedure: as §1
row,Binder,SPOT peptide array binding signal intensity
1,B1,66
2,B2,32

# Molecular target: ScBzz1-D2
# Assay: as above
# Procedure: as §1
row,Binder,SPOT peptide array binding signal intensity
1,B1,90
2,B2,43

# Molecular target: ScCyk3
# Assay: as above
# Procedure: as §1
row,Binder,SPOT peptide array binding signal intensity
1,B1,10
2,B2,17

# Molecular target: ScFus1
# Assay: as above
# Procedure: as §1
row,Binder,SPOT peptide array binding signal intensity
1,B1,89
2,B2,151

# Molecular target: ScHof1
# Assay: as above
# Procedure: as §1
row,Binder,SPOT peptide array binding signal intensity
1,B1,3.5
2,B2,0.5

# Molecular target: ScHse1
# Assay: as above
# Procedure: as §1
row,Binder,SPOT peptide array binding signal intensity
1,B1,380
2,B2,1190

# Molecular target: ScLsb1
# Assay: as above
# Procedure: as §1
row,Binder,SPOT peptide array binding signal intensity
1,B1,0.25
2,B2,4

# Molecular target: ScLsb2
# Assay: as above
# Procedure: as §1
row,Binder,SPOT peptide array binding signal intensity
1,B1,25
2,B2,6

# Molecular target: ScLsb3
# Assay: as above
# Procedure: as §1
row,Binder,SPOT peptide array binding signal intensity
1,B1,20
2,B2,356

# Molecular target: ScLsb4
# Assay: as above
# Procedure: as §1
row,Binder,SPOT peptide array binding signal intensity
1,B1,6
2,B2,10.5

# Molecular target: ScMyo3
# Assay: as above
# Procedure: as §1
row,Binder,SPOT peptide array binding signal intensity
1,B1,0.5
2,B2,0.5

# Molecular target: ScMyo5
# Assay: as above
# Procedure: as §1
row,Binder,SPOT peptide array binding signal intensity
1,B1,6
2,B2,1

# Molecular target: ScNbp2
# Assay: as above
# Procedure: as §1
row,Binder,SPOT peptide array binding signal intensity
1,B1,160
2,B2,183

# Molecular target: ScPex13
# Assay: as above
# Procedure: as §1
row,Binder,SPOT peptide array binding signal intensity
1,B1,185
2,B2,≤ 0

# Molecular target: ScRvs167
# Assay: as above
# Procedure: as §1
row,Binder,SPOT peptide array binding signal intensity
1,B1,33.3
2,B2,25

# Molecular target: ScSho1
# Assay: as above
# Procedure: as §1
row,Binder,SPOT peptide array binding signal intensity
1,B1,145
2,B2,250

# Molecular target: ScSla1-D1-D2
# Assay: as above
# Procedure: as §1
row,Binder,SPOT peptide array binding signal intensity
1,B1,166
2,B2,370

# Molecular target: ScSla1-D3
# Assay: as above
# Procedure: as §1
row,Binder,SPOT peptide array binding signal intensity
1,B1,4.25
2,B2,38.8

# Molecular target: SpAbp1-D1
# Assay: as above
# Procedure: as §1
row,Binder,SPOT peptide array binding signal intensity
1,B1,99
2,B2,101

# Molecular target: SpBbc1
# Assay: as above
# Procedure: as §1
row,Binder,SPOT peptide array binding signal intensity
1,B1,2
2,B2,3.5

# Molecular target: SpBzz1-D1
# Assay: as above
# Procedure: as §1
row,Binder,SPOT peptide array binding signal intensity
1,B1,189
2,B2,202

# Molecular target: SpBzz1-D2
# Assay: as above
# Procedure: as §1
row,Binder,SPOT peptide array binding signal intensity
1,B1,0.5
2,B2,≤ 0

# Molecular target: SpCyk3
# Assay: as above
# Procedure: as §1
row,Binder,SPOT peptide array binding signal intensity
1,B1,≤ 0
2,B2,≤ 0

# Molecular target: SpHof1
# Assay: as above
# Procedure: as §1
row,Binder,SPOT peptide array binding signal intensity
1,B1,25.8
2,B2,38.8

# Molecular target: SpHof1-2
# Assay: as above
# Procedure: as §1
row,Binder,SPOT peptide array binding signal intensity
1,B1,1.5
2,B2,6.5

# Molecular target: SpHof1-3
# Assay: as above
# Procedure: as §1
row,Binder,SPOT peptide array binding signal intensity
1,B1,106
2,B2,375

# Molecular target: SpHse1
# Assay: as above
# Procedure: as §1
row,Binder,SPOT peptide array binding signal intensity
1,B1,88.2
2,B2,140

# Molecular target: SpLsb1
# Assay: as above
# Procedure: as §1
row,Binder,SPOT peptide array binding signal intensity
1,B1,4.5
2,B2,8.75

# Molecular target: SpLsb4
# Assay: as above
# Procedure: as §1
row,Binder,SPOT peptide array binding signal intensity
1,B1,48
2,B2,99

# Molecular target: SpMyo1
# Assay: as above
# Procedure: as §1
row,Binder,SPOT peptide array binding signal intensity
1,B1,5.5
2,B2,7.75

# Molecular target: SpNbp2
# Assay: as above
# Procedure: as §1
row,Binder,SPOT peptide array binding signal intensity
1,B1,64
2,B2,63.5

# Molecular target: SpPex13
# Assay: as above
# Procedure: as §1
row,Binder,SPOT peptide array binding signal intensity
1,B1,19
2,B2,10

# Molecular target: SpRvs167
# Assay: as above
# Procedure: as §1
row,Binder,SPOT peptide array binding signal intensity
1,B1,6.33
2,B2,14.5

# Molecular target: SpSla1-D1-D2
# Assay: as above
# Procedure: as §1
row,Binder,SPOT peptide array binding signal intensity
1,B1,≤ 0
2,B2,≤ 0

# Molecular target: SpSla1-D3
# Assay: as above
# Procedure: as §1
row,Binder,SPOT peptide array binding signal intensity
1,B1,11
2,B2,1

# Molecular target: AgAbp1
# Assay: as above
# Procedure: as §1
row,Binder,SPOT peptide array binding signal intensity
1,B2,32

# Molecular target: AgBbc1
# Assay: as above
# Procedure: as §1
row,Binder,SPOT peptide array binding signal intensity
1,B2,108

# Molecular target: AgBem1-D1
# Assay: as above
# Procedure: as §1
row,Binder,SPOT peptide array binding signal intensity
1,B2,210

# Molecular target: AgBzz1-D1
# Assay: as above
# Procedure: as §1
row,Binder,SPOT peptide array binding signal intensity
1,B2,40.5

# Molecular target: AgBzz1-D2
# Assay: as above
# Procedure: as §1
row,Binder,SPOT peptide array binding signal intensity
1,B2,42

# Molecular target: AgCyk3
# Assay: as above
# Procedure: as §1
row,Binder,SPOT peptide array binding signal intensity
1,B2,1

# Molecular target: AgFus1
# Assay: as above
# Procedure: as §1
row,Binder,SPOT peptide array binding signal intensity
1,B2,336

# Molecular target: AgHof1
# Assay: as above
# Procedure: as §1
row,Binder,SPOT peptide array binding signal intensity
1,B2,66

# Molecular target: AgHse1
# Assay: as above
# Procedure: as §1
row,Binder,SPOT peptide array binding signal intensity
1,B2,244

# Molecular target: AgLsb1
# Assay: as above
# Procedure: as §1
row,Binder,SPOT peptide array binding signal intensity
1,B2,4.25

# Molecular target: AgLsb4
# Assay: as above
# Procedure: as §1
row,Binder,SPOT peptide array binding signal intensity
1,B2,17

# Molecular target: AgMyo5
# Assay: as above
# Procedure: as §1
row,Binder,SPOT peptide array binding signal intensity
1,B2,1.5

# Molecular target: AgNbp2
# Assay: as above
# Procedure: as §1
row,Binder,SPOT peptide array binding signal intensity
1,B2,108

# Molecular target: AgRvs167
# Assay: as above
# Procedure: as §1
row,Binder,SPOT peptide array binding signal intensity
1,B2,1.67

# Molecular target: AgSho1
# Assay: as above
# Procedure: as §1
row,Binder,SPOT peptide array binding signal intensity
1,B2,10

# Molecular target: AgSla1-D1-D2
# Assay: as above
# Procedure: as §1
row,Binder,SPOT peptide array binding signal intensity
1,B2,14

# Molecular target: AgSla1-D3
# Assay: as above
# Procedure: as §1
row,Binder,SPOT peptide array binding signal intensity
1,B2,3.75

# Molecular target: CaAbp1-D1
# Assay: as above
# Procedure: as §1
row,Binder,SPOT peptide array binding signal intensity
1,B2,272

# Molecular target: CaAbp1-D2
# Assay: as above
# Procedure: as §1
row,Binder,SPOT peptide array binding signal intensity
1,B2,220

# Molecular target: CaBbc1
# Assay: as above
# Procedure: as §1
row,Binder,SPOT peptide array binding signal intensity
1,B2,338

# Molecular target: CaBem1-D1
# Assay: as above
# Procedure: as §1
row,Binder,SPOT peptide array binding signal intensity
1,B2,79

# Molecular target: CaBzz1-D1
# Assay: as above
# Procedure: as §1
row,Binder,SPOT peptide array binding signal intensity
1,B2,78

# Molecular target: CaBzz1-D2
# Assay: as above
# Procedure: as §1
row,Binder,SPOT peptide array binding signal intensity
1,B2,104

# Molecular target: CaCyk3
# Assay: as above
# Procedure: as §1
row,Binder,SPOT peptide array binding signal intensity
1,B2,16.5

# Molecular target: CaFus1
# Assay: as above
# Procedure: as §1
row,Binder,SPOT peptide array binding signal intensity
1,B2,298

# Molecular target: CaHof1
# Assay: as above
# Procedure: as §1
row,Binder,SPOT peptide array binding signal intensity
1,B2,≤ 0

# Molecular target: CaHse1
# Assay: as above
# Procedure: as §1
row,Binder,SPOT peptide array binding signal intensity
1,B2,10

# Molecular target: CaLsb1
# Assay: as above
# Procedure: as §1
row,Binder,SPOT peptide array binding signal intensity
1,B2,0.5

# Molecular target: CaLsb4
# Assay: as above
# Procedure: as §1
row,Binder,SPOT peptide array binding signal intensity
1,B2,89.5

# Molecular target: CaMyo5
# Assay: as above
# Procedure: as §1
row,Binder,SPOT peptide array binding signal intensity
1,B2,3.5
